Data as given in ChEMBL document CHEMBL4513216, “Probing the Open Global Health Chemical Diversity Library for Multistage-Active Starting Points for Next-Generation Antimalarials” (ACS Infect Dis, 2020).
Among all 69,000 compounds or so, about 8,600 (12%) showed an effect of 50% or more. The entries come from a sample that favours strong results as a whole.

Tested on: Plasmodium berghei
Experiment: Screen against P. berghei liver stage (PbLuc), transformed with Luciferase, at 10uM
Type: functional, HepG2
Details: tested at 10 uM

SMILES	INHIBITION
CC(C)CCN(C(=O)c1ccc(-n2ncc(C#N)c2N)cc1)C1CC1	19.5%
C[C@]1(O)CCN(Cc2ncccc2F)C[C@@H]1Oc1ccccc1	-11.7%
CS(=O)(=O)NCC1(c2ccccc2Br)CC1	46.6%
CC(=O)N1CCCN(C(=O)NC(C)Cn2cccn2)CC1 (stereo unspecified)	21.6%
CCc1nc(CN(C)C2CCN(CCOc3ccccc3)C2)no1 (stereo unspecified)	-0.219%
COc1ccc(OCCCNCCn2cccn2)cc1	64.7%
O=C1CCC2(CCOC2)CN1Cc1nncn1CCc1ccccc1 (stereo unspecified)	10.1%
O=C(c1cnc2ccc(F)cc2c1NCc1ccco1)N1CCCCC1	-6.73%
Cc1cnn(CC2CCCN2c2ncnc3sccc23)c1 (stereo unspecified)	56.1%
CCCC(C)CS(=O)(=O)NCc1cccnc1OC (stereo unspecified)	1.94%
O=C(c1cc(=O)n(-c2ccccc2)[nH]1)N1CCCC(c2ccn[nH]2)C1 (stereo unspecified)	55%
CC(C)CCNc1c(C#N)c2c(c3nncn13)CN(C)CC2	60.7%
CC[C@H](C)[C@H](NC(=O)c1ccccc1-n1cnnn1)C(=O)OC	-14.2%
COCCn1ccc2c(C(=O)Nc3nc4c(s3)CCC4)cccc21	79.2%
CCn1ncc(S(=O)(=O)N[C@@H]2CCC[C@@H](n3ccnc3)[C@@H]2O)c1C	28.7%
CNC(=O)[C@@H](C1CCCCC1)N1CCC[C@H]1C(=O)NCCN1CCCC1	0.112%
NC(=O)C(NC(=O)c1cc(Br)c[nH]1)c1ccccc1 (stereo unspecified)	34.4%
CN1[C@H](CN2CCCC2)C[C@@H]2CN(C(=O)Cc3ccsc3)CC[C@@H]21	-8.51%
Fc1cccc(-c2nc(CN3CCCC3Cn3cncn3)co2)c1 (stereo unspecified)	7.12%
O=C(NCc1csc(Br)c1)Nc1cn[nH]c1	17.5%
CC(C(=O)NCCOc1ccc(F)cc1)n1cncn1 (stereo unspecified)	-44.3%
CCOC(=O)c1nc(CC(=O)Nc2ccc3cc[nH]c3c2)no1	3.19%
Cc1cnn(CC2CCCN2Cc2coc(-c3cccc(F)c3)n2)c1 (stereo unspecified)	80.8%
Cc1cnn(CC2CCCN2c2ncnc3ccsc23)c1 (stereo unspecified)	47.7%
FC(F)Oc1ccccc1CNCc1cc(Br)c2c(c1)OCO2	58.6%

SMILES	INHIBITION
CCc1nc(CC(=O)N2CCn3c(C)nnc3C2)cs1	27.45%
CCN1CCN(S(=O)(=O)c2ncn(C)c2Cl)CC1	-10.4%
CCC(C)[C@H](NC(=O)c1ccc(F)cc1-n1cnnn1)C(=O)OC (stereo partly specified)	51.3%
O=C(c1cscn1)N1CCC2(CCN(Cc3nccs3)CC2)CC1	35.7%
CC(C)(C)c1nc(CC(=O)Nc2cnccc2O)cs1	52.5%
FC(F)Oc1ccc(CNCc2cc(Cl)c3c(c2)OCO3)cc1	24.6%
CC(C)(C)c1oc(C(N)=O)cc1CN1CCCCC(N)C1 (stereo unspecified)	51.8%
CN1CCN(C(=O)c2ncn3c2CN(C)S(=O)(=O)c2ccccc2-3)CC1	-79.8%
CCCc1ccc2oc(C(=O)N3CCC(O)CC3)c(C)c2c1	2.7%
CN(C)[C@@H]1CCN(C(=O)c2cccc(C#N)c2)[C@H]1Cc1cnn(C)c1	27.6%
CS(=O)(=O)N1CCO[C@@H]2CN(C(=O)c3ccnnc3)C[C@@H]2C1	17.6%
CCc1nc(C2CCCN2C(=O)CCc2nc(C3CC3)no2)no1 (stereo unspecified)	-9.19%
O=C(O)c1cnc(N2CCC(O)CC2)nc1COc1cccc(F)c1	6.67%
Cc1cc(C2CCCN(Cc3nnc(Cc4ccccc4)o3)C2)n[nH]1 (stereo unspecified)	17%
CCc1ccc(S(=O)(=O)Nc2ccn(CC(=O)OC)n2)cc1	-74%
Cc1ccc(C)c(-c2csc(N)c2C#N)c1	64.7%
CC(C)(C)[S+]([O-])CCNC(=O)c1csc(NC2CC2)n1 (stereo unspecified)	-12.1%
COCCC1(C(=O)O)CCCN(CCc2ccccc2)C1 (stereo unspecified)	31.6%
CN(C)C(=O)COCC1CN(C2CCC2)Cc2ncn(C)c21 (stereo unspecified)	-19.1%
c1ccc2c(N3CCCCC3Cn3cccn3)ncnc2c1 (stereo unspecified)	11.575%
Cc1nc(O)cc(C2(C)CCCNC2)n1 (stereo unspecified)	1.4%
CCNc1ncc(C(=O)NC2CCC(n3cnnc3)CC2)cn1 (stereo unspecified)	37.7%
c1ccc(OCc2noc(CN3CCC(N4CCSCC4)CC3)n2)cc1	79.5%
COc1cccc(CN2CCOC(c3cnccn3)C2)c1F (stereo unspecified)	-18.9%
CC(c1ccccc1F)N(C(=O)CSCC(N)=O)C1CC1 (stereo unspecified)	35.9%

SMILES	INHIBITION
CC(C)OCCSc1nnnn1C1CCOCC1	26.9%
Cc1cccc(C(C(=O)NCc2cc(C)[nH]n2)N(C)C)c1 (stereo unspecified)	3.69%
COCC(=O)N(Cc1ccc2cc[nH]c2c1)C1CC1	10.9%
O=C(NC1CCC(O)CC1)c1cnc2c(cnn2C2CCCC2)c1 (stereo unspecified)	11.3%
O=C1CC(NCc2ccncc2)CN1CCc1cccc(Cl)c1 (stereo unspecified)	44.8%
CC(C)CN(CC(=O)O)C(=O)c1ccc(F)cc1	17.7%
CNC(=O)c1sc2ccccc2c1CC1CCCN1Cc1cnc(C)s1 (stereo unspecified)	24.69%
O=C(CCn1cncn1)NCC1CCCC1	63.8%
CCN1CCN(S(=O)(=O)c2cc(C)c(Cl)cc2Cl)CC1	43.5%
O=C(CCc1nc2ccccc2[nH]1)NC1CCOC2(CCOCC2)C1 (stereo unspecified)	47.6%
Cc1csc(CCNC(=O)C2CCOC2)n1 (stereo unspecified)	8.08%
CN(Cc1coc(-c2ccccc2)n1)C1CCCN(c2cccnn2)C1 (stereo unspecified)	24%
Cc1nn(C)c(C)c1C1COCCN1c1ncnc2sccc12 (stereo unspecified)	-7.11%
Fc1ccccc1Cc1noc(CN2CCC(N3CCSCC3)CC2)n1	75.2%
CCC(C)n1c(SCC(=O)N2CCOCC2)nc2cc(C)[nH]c2c1=O (stereo unspecified)	57.3%
COC(C)c1cccc(NCc2ccsc2)c1 (stereo unspecified)	32.8%
COc1ccc(CCNC(=O)Cn2ncc3c2c(C)nn3C)cc1	28.4%
O=C(CCn1cncn1)NC1CCS(=O)(=O)C1 (stereo unspecified)	49.9%
CCOC(=O)c1sc2ccsc2c1CNC(=O)CCOC	61.6%
Cc1ccccc1S(=O)(=O)N1CCc2c(ncnc2N(C)C)C1	66.1%
Cc1cnc(C(=O)N2C[C@H]3CN(Cc4cccs4)C[C@H]3C2)cn1	-18.2%
CCCn1cc(CNCC(c2ccc(C)s2)N2CCOCC2)cn1 (stereo unspecified)	63.7%
O=C(CCn1cncn1)NCC1CCOC1 (stereo unspecified)	54.5%
CCOC(=O)c1sc2ccsc2c1CNC(=O)C(C)(C)C#N	20.6%
CN(Cc1ccoc1)c1ccc(-c2nccn2C)nn1	-120%

SMILES	INHIBITION
COc1ccc(CNC(=O)Nc2ccc(N3CCCC3)nc2)cc1O	26.4%
CCN1CCC(N2CCC(c3nc(C)cc(C)n3)C2)CC1 (stereo unspecified)	23.9%
COC1CCCOC12CCN(C(=O)NCc1ccco1)CC2 (stereo unspecified)	4.52%
Cc1nc(NCCC23CCCN2CCC3)cc(C2CCCNC2)n1 (stereo unspecified)	-59.5%
Cc1ccc(OCCCNC(=O)NC(C)c2nncn2C)cc1 (stereo unspecified)	38.7%
O=C(c1sccc1C1CC1)N1CCCN(Cc2cscn2)CC1	-4.16%
CSc1ccccc1C(=O)N1C[C@@H]2CC[C@H]1CN(C(=O)C1CCC1)C2	9.41%
CCc1c(C)nn(CCN2CC3(CCOC3)CCC2=O)c1C (stereo unspecified)	44.3%
COCCN1CCN(CCCS(=O)(=O)N(C)C)CC1C (stereo unspecified)	66.7%
Cn1ccc(CN2CCC(c3ccccc3)CC2)cc1=O	38%
O=C(c1cc2c(F)cccc2[nH]1)N1CCCCC1Cn1cccn1 (stereo unspecified)	-4.94%
CCc1cc(CNC(=O)Nc2cc(F)cc(N3CCCC3)c2)on1	38.3%
CC(NC(=O)N(C)CCCOc1ccc(F)cc1)c1nncn1C (stereo unspecified)	-20%
O=C(NCCCn1ccnc1)C1COCC(=O)N1Cc1ccccc1 (stereo unspecified)	38.3%
Cc1cn2c(n1)CCC(NC(=O)c1nc(C)ncc1Cl)C2 (stereo unspecified)	30.3%
Cc1nc(COc2ccc(CNCCn3cccn3)cc2)cs1	88.5%
Cc1ccc(N2CCC3(CN(Cc4ccncc4)CCC3(F)F)C2)nn1 (stereo unspecified)	89.1%
Fc1ccc(NC2CCCN(Cc3ccncc3)C2)cc1 (stereo unspecified)	-10.6%
CCCN(CCO)C(=O)c1cc(COc2ccc3c(c2)CCCC3)on1	33%
Cc1ccc(C(=O)NCc2ccc(N3CCCC(C(N)=O)C3)cc2)o1 (stereo unspecified)	29.7%
CN(C)CC(=O)N1CCCC2(CCN(c3ccccc3)C2=O)C1 (stereo unspecified)	-4.82%
Cn1cnc(S(=O)(=O)N2CCCCc3ccccc32)c1	-0.613%
CCN1CCN(S(=O)(=O)c2cc(C)c(Cl)cc2C)CC1	49.7%
CC(C)n1cnnc1C1CCCN(S(=O)(=O)CCCF)C1 (stereo unspecified)	39.7%
Cn1nccc1-c1cnc2n1CCNC21CCN(C(=O)C2(C)CC2)CC1	13.1%

SMILES	INHIBITION
O=C(C1CC=CC1)N1CCC2(CCN(Cc3ccccn3)C2=O)C1 (stereo unspecified)	17.5%
CN(Cc1cnn(C)c1)c1nccc(-c2cc(C(=O)O)ccn2)n1	33%
O=C(Nc1ccc(Cn2cccn2)cc1)N1CCC(CO)CC1	57.8%
CN1C(=O)CC(C(=O)O)C12CCN(Cc1ccc(F)cc1Cl)CC2 (stereo unspecified)	18.8%
CC(C)c1nc(CC(=O)Nc2cnccc2O)cs1	29.4%
Cc1cccc(OCC(O)CN2CCC(Cn3cccn3)CC2)c1 (stereo unspecified)	47.1%
Cc1nc(C)n(C2CCCN(C(=O)CCOc3cccc(F)c3)C2)n1 (stereo unspecified)	33.3%
COCCc1ncc(CN2CCCC(C(=O)c3ccccc3)C2)cn1 (stereo unspecified)	36.8%
c1ccc(OCc2noc(CN3CCN(C4CCCC4)CC3)n2)cc1	40.9%
O=C(Nc1cnn(Cc2ccc(Cl)cc2)c1)N1CCCC1CO (stereo unspecified)	-31.1%
O=C(c1ccc2nncn2c1)N1CCCC1c1noc(C2CC2)n1 (stereo unspecified)	15.1%
COCCOCC(=O)N1C[C@@H]2CC[C@H]1CN(C1Cc3ccccc3C1)C2	-62.1%
O=C(N[C@@H]1CN(c2ncccn2)C[C@@H]2CCCO[C@@H]21)c1ccnnc1	-3.52%
CCC(C(=O)Nc1ccc2cn(CC)nc2c1)N1CCCC1=O (stereo unspecified)	54.5%
COCCN1CCCC12CCN(Cc1cncn1C)CC2	49.1%
CCN(Cc1ccc(F)c(F)c1)Cc1nc2c(cnn2C)c(=O)[nH]1	-57.4%
CC(C)n1cc(C(=O)NC2CN3CCC2CC3)c2ccccc21 (stereo unspecified)	50.8%
Cn1c(C(=O)NC2CCCC2)nc2c1CCN(Cc1ccccc1)C2	-18.5%
CC(Sc1nncn1C)C(=O)NCCCOc1ccc(F)cc1 (stereo unspecified)	51.7%
CCOCC1CN(S(=O)(=O)N(C)C)Cc2cnn(CC)c21 (stereo unspecified)	29%
COc1ccc(CC(=O)N2Cc3nccn3CC(CN(C)C)C2)cc1 (stereo unspecified)	6.72%
